Among the data in PubChem BioAssay AID1476 (National Center for Advancing Translational Sciences (NCATS), 2009) are max response, negative = inhibition and Potency values, retold here.

In all, about 200,000 compounds went through this assay and about 4,500 (2.2%) were called active. Another 12% or so got no clear call; they are omitted. The list comes from a sample in which actives are over-represented; it also holds similar structures and randomly drawn compounds. Values without a mark were called inactive. The call rests on the fitted dose curve; in most records, active means well fitted inhibition curve with a large enough effect; inconclusive means small, poorly fitted or top-dose-only effect, or effect the other way; inactive means flat fitted curve, though single readings scatter.
Potency means the concentration at half of the fitted maximal effect.

Chain of Cruzipain (Trypanosoma cruzi) (P25779 123-467 limits assumed): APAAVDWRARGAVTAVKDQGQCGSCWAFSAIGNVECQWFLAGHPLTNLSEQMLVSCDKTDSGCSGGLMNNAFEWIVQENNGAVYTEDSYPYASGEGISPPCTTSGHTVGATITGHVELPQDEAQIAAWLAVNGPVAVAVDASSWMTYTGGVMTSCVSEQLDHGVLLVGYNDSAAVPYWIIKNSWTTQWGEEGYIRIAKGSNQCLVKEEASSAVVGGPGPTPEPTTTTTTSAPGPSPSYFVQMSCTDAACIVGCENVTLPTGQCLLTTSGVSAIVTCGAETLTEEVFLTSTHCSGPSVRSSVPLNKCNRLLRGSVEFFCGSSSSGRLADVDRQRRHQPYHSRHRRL

This experiment concerns the target Cruzipain (Trypanosoma cruzi) (UniProt P25779). The experiment in a line: qHTS Assay for Promiscuous and Specific Inhibitors of Cruzain (without detergent). Further: nearly all actives have a fitted effect of over 40% in size.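 On max response, negative = inhibition: plate controls were enzyme without inhibitor for no effect and buffer without enzyme for full effect.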 As to conditions: purified cruzain, Z-FR-AMC fluorescence, no detergent. The procedure, abridged: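 Purified cruzain at 1.5 nM, pre-incubated 15 min with compound at room temperature in 100 mM sodium acetate pH 5.5, 5 mM DTT, 0.00005% Triton X-100. Reaction started with 2 uM Z-FR-AMC; AMC fluorescence increase over 60 s gives rate.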
In general terms: Quantitative high-throughput screening tests each substance at several concentrations.
With `O=C(O)COc1c(Cl)cc(Cl)c2cccnc12`, the max response, negative = inhibition was -2.23%.

Regarding `CCN(CC)S(=O)(=O)c1ccc2c(c1)N(CC(=O)NCC(C)c1ccccc1)C(=O)CO2` (stereo not given), the max response, negative = inhibition was 13.8%.

`c1ccc2[nH]c(-c3nc4ccccc4[nH]3)nc2c1`: the max response, negative = inhibition was 9%.

Turning to `COc1ccc(N2C(=O)CS(=O)(=O)C23C(=O)N(Cc2ccc(C)cc2)c2ccccc23)cc1Cl` (stereo not given), the Potency is 2.51 µM (active).

For the compound `Cc1ccc(N2C(=O)C3N=NN(CC(=O)N4N=C(c5cccc6ccccc56)CC4c4ccccc4)C3C2=O)cc1` (stereo not given), the Potency was 7.94 µM (active).

As to `Cc1ccc(-c2noc(-c3nnn(-c4cccc(C(F)(F)F)c4)c3N)n2)cc1`, the max response, negative = inhibition is 1.55%.

On to `CCN(CC)S(=O)(=O)c1ccc2c(c1)nc(CN(C)C(=O)Nc1ccc(Cl)cc1)n2C`, for which the max response, negative = inhibition was 2.49%.

As to `COc1ccc(CC(=O)N2CC(=O)Nc3ccc(Br)cc3C2c2ccc(F)cc2)cc1OC` (stereo not given), the max response, negative = inhibition was 18.8%.

As for `Cc1nnc(NC(=O)/C=C/c2ccco2)s1`, the max response, negative = inhibition was -4.39%.

As to `O=C(Nn1c(SCc2ccc([N+](=O)[O-])cc2)nc2ccccc2c1=O)c1ccc(F)cc1`, the Potency is 10 µM (active).

For the compound `CCOC(=O)Cn1c(=O)n(C2CCCCC2)c2nc(-c3cccc(OC)c3)nc(C(N)=O)c21`, the max response, negative = inhibition was -11%.

Consider `N#Cc1ccc(-c2ccc(Cl)cc2)nc1Oc1ccc(F)cc1`, for which the Potency is 25.1 µM (active).

With `Cc1nc2ccccc2cc1C(=O)N/N=C/c1ccc([N+](=O)[O-])cc1`, the max response, negative = inhibition was -1.64%.

Take `Cc1ccc(NC(=O)Cc2ccc(NC(=O)N3CCCCc4ccccc43)cc2)cc1`: the max response, negative = inhibition was 16.9%.

Turning to `C/C(=N\NC(=O)CNC(=O)C(c1ccccc1)c1ccccc1)c1ccc(C)cc1`, the Potency was 12.6 µM (active).

For the compound `COc1ccc(C(=O)Nc2nc(-c3ccc(S(=O)(=O)N4CCOCC4)cc3)cs2)cc1`, the max response, negative = inhibition was -19.9%.

In the case of `CCCCCC(=O)Nc1ccc(C(=O)N/N=C/c2ccc([N+](=O)[O-])cc2)cc1`, the max response, negative = inhibition was -23.1%.

`O=C(CCS(=O)(=O)c1cc(Br)cc2c1N(C(=O)C1CC1)CC2)Nc1ccc(Br)cc1F`: the max response, negative = inhibition was -5.03%.

Turning to `Cc1cccc(N=C2NN=C(c3c[nH]c4ccccc34)CS2)c1`, the Potency is 7.94 µM (active).

Consider `CCCCOc1ccc(C(=O)N2CC(=O)Nc3ccc(Br)cc3C2c2ccc(F)cc2)cc1` (stereo not given), for which the Potency was 25.1 µM (active).

`CCCCOc1ccc(CNC(=O)c2ccc3c(c2)N(C)C(=O)C2CCCCN32)cc1` (stereo not given): the max response, negative = inhibition was 13.9%.

With `CCc1nnc(NC(=O)CSc2nnc(Cc3ccccc3)n2-c2ccc(OC)cc2)s1`, the max response, negative = inhibition is -3.04%.

Regarding `Cc1ccc(CNC(=O)CSC2=Nc3ccccc3C3=NC(C)C(=O)N23)cc1` (stereo not given), the max response, negative = inhibition is -15.8%.

Turning to `Cc1cccc(COc2ccccc2/C=N/Nc2ccc([N+](=O)[O-])cc2)c1`, the Potency was 25.1 µM (active).

`Cc1ccc(OCC(=O)N/N=C\c2ccco2)c(C)c1`: the max response, negative = inhibition is 4.92%.

On to `CC(NC(=O)C(=O)NN=C1CCC(C(C)(C)C)CC1)c1ccccc1` (stereo not given), for which the max response, negative = inhibition was 14.7%.

On to `COc1ccccc1-c1noc(CSc2nnc(-c3ccccc3)n2-c2ccc(C)c(C)c2)n1`, for which the max response, negative = inhibition was -9.67%.

As for `COc1ccc2c(c1)c(N1CCCC1=O)c(C(=O)Nc1ccccc1C(F)(F)F)n2C`, the max response, negative = inhibition is -10%.

Regarding `COc1cc(OC)c(NC(=O)Cc2ccc(-n3c(C)nc4cccnc43)cc2)cc1Cl`, the max response, negative = inhibition was 4.77%.

For `Cc1cccc(NC(=O)C2CCN(S(=O)(=O)c3c(C)noc3/C=C/c3ccco3)CC2)c1`, the max response, negative = inhibition is 2.41%.

Consider `Cc1nc(SCC(=O)Nc2ccc(C(=O)O)cc2)n[nH]1`, for which the max response, negative = inhibition was 6.79%.

For `CCCNC(=O)c1ccc(Cn2c(SCC(N)=O)nc3ccccc3c2=O)cc1`, the max response, negative = inhibition is -1.8%.

Consider `CCCCCn1c(=O)[nH]c2cc(C(=O)NCCN(C)CCCC)ccc2c1=O`, for which the max response, negative = inhibition is 2.28%.

Take `CC1=C(C(=O)N2CCN(c3cccc(C(F)(F)F)c3)CC2)C2(CCCCC2)OC1=O`: the max response, negative = inhibition was -13.5%.

On to `O=C(CCCCn1c(=O)c2ccccc2n(CC(=O)Nc2cccc(C(F)(F)F)c2)c1=O)NCc1ccc2c(c1)OCO2`, for which the max response, negative = inhibition was 16.7%.

In the case of `Cc1ccc(OCCSc2nc(C)c(Cc3ccccc3)c(=O)[nH]2)cc1`, the max response, negative = inhibition is -1.11%.

Take `Cc1cc(C(=O)Nc2ccccc2N2CCOCC2)c2ccccc2n1`: the max response, negative = inhibition is 4.56%.

With `C=CCN(CC=C)S(=O)(=O)c1ccc(C(=O)Nc2nc3c(s2)CCc2ccccc2-3)cc1`, the Potency is 10 µM (active).

Take `COc1ccc(CCNC(=O)CCCn2c(=O)c3ccccc3n(Cc3ccc(C)cc3)c2=O)cc1OC`: the max response, negative = inhibition is -4.62%.

As to `Cc1ccc(CNC(=O)Cn2c(=O)ccc3cc(S(=O)(=O)N4CCCC4)ccc32)cc1`, the max response, negative = inhibition is -9.4%.

Regarding `Cc1ccccc1OCc1nc2c3cnn(-c4ccccc4F)c3ncn2n1`, the max response, negative = inhibition was -7.52%.

`Nc1nc(N)c2[nH]c(CNc3ccc(C(=O)O)cc3)nc2n1`: the Potency is 3.98 µM (active).

Turning to `N#Cc1ccc(-c2cccs2)nc1SCc1ccc(Br)cc1`, the max response, negative = inhibition was -6.69%.

On to `CCCc1ccc(OCc2ccc(C(=O)N/N=C/c3cccc([N+](=O)[O-])c3)o2)c(OC)c1`, for which the Potency was 6.31 µM (active).

On to `CCc1cccc(C)c1NS(=O)(=O)c1ccc(-c2cc(C)no2)s1`, for which the max response, negative = inhibition is -2.03%.

For the compound `O=C(NC1CC(=O)N(c2ccc(F)cc2)C1)c1cccs1` (stereo not given), the max response, negative = inhibition was 8.85%.

Take `CCN(CC(=O)Nc1ccc2c(c1)OCCO2)Cc1cc(=O)oc2cc(C)c(C)cc12`: the max response, negative = inhibition was -1.71%.

Turning to `COCCn1c(C)cc(C2=NNC(=Nc3ccc(F)cc3)SC2)c1C`, the max response, negative = inhibition is -3.73%.

As for `COc1cc(/C=N\NC(=O)CNC(=O)c2cccc([N+](=O)[O-])c2)ccc1O`, the max response, negative = inhibition is 6.36%.

With `Cc1cc([N+](=O)[O-])ccc1NCc1cccc([N+](=O)[O-])c1`, the max response, negative = inhibition was 2.12%.

`CCSc1nnc(NC(=O)c2ccc(C)cc2)s1`: the Potency was 0.631 µM (active).

In the case of `CCCN1CCN(CCCNC(=O)c2cnn(-c3ccc(C)cc3)c2-n2cccc2)CC1`, the max response, negative = inhibition is 7.09%.

On to `CCOc1ccc(CNC(=O)c2ccc3c(c2)nnn3C2CCCC2)cc1`, for which the max response, negative = inhibition is -5.67%.

For the compound `Cc1ccc(-c2csc(NC(=O)Cc3cccs3)n2)cc1C`, the max response, negative = inhibition was -12.6%.

Take `COc1ccc(/C=C(/CC(=O)Nc2ccc(C)cc2)c2nc3ccccc3s2)cc1`: the Potency is 31.6 µM (active).

As to `Cc1[nH]c2ccccc2c1/C=N/NC(=O)CNC(=O)c1ccc2c(c1)OCO2`, the max response, negative = inhibition is -1.52%.

For `COc1ccc(C(=O)Nc2cc(C)ccc2NC(=O)COc2ccccc2)cc1`, the max response, negative = inhibition is 2.68%.

For the compound `COc1cccc(OCCn2c(-c3ccc(Br)cc3)nc3ccccc3c2=O)c1`, the max response, negative = inhibition was -14.8%.

As for `Cc1cccc(C(=O)N2CCc3cc(CNC(=O)Cc4ccc(F)cc4)ccc32)c1`, the max response, negative = inhibition was -5.89%.

With `CC(=O)N1c2ccccc2CC1C(=O)N1CCN(c2ccc(F)cc2)CC1` (stereo not given), the max response, negative = inhibition was 13.9%.

As to `c1cncc(-c2nc(N3CCNCC3)c3ccccc3n2)c1`, the max response, negative = inhibition is 0.953%.

For the compound `O=S(=O)(O)c1ccc(O)c2ncccc12.O=S(=O)(O)c1ccc(O)c2ncccc12.[Zn]`, the Potency was 3.16 µM (active).

`c1ccc(Nc2nc(N3CCOCC3)c3ccccc3n2)cc1`: the Potency is 12.6 µM (active).

For the compound `COc1cc(/C=N/O)ccc1OCc1ccc([N+](=O)[O-])cc1`, the max response, negative = inhibition is 0.78%.

Take `Cc1cc(C)cc(NC(=O)CSc2nc(=O)n(CCN3CCOCC3)c3c2CCC3)c1`: the max response, negative = inhibition is -7.74%.

Take `CCOc1ccc(NC(=O)c2ncoc2-c2ccco2)cc1`: the max response, negative = inhibition is -16.9%.

With `CN(CC(=O)Nc1ccccc1F)S(=O)(=O)c1ccc2c(c1)c(=O)n(C)c(=O)n2C`, the max response, negative = inhibition was -13.2%.

With `CCn1c(SCC(=O)N/N=C/C=C/c2ccccc2[N+](=O)[O-])nnc1-c1ccccc1`, the max response, negative = inhibition is -1.88%.

Consider `Cc1cc(C)c(/C=C/c2onc(C)c2S(=O)(=O)N2CCC(C(=O)Nc3ccc(Cl)cc3C)CC2)c(C)c1`, for which the max response, negative = inhibition is 0.507%.

Consider `Cc1noc(/C=C/c2ccco2)c1S(=O)(=O)N1CCC(C(=O)N2CCc3ccccc32)CC1`, for which the Potency is 15.8 µM (active).

Consider `Cc1ccc(C)c(Cn2c(C)c(CNCc3ccc(F)cc3)c(C(=O)O)c2C)c1`, for which the max response, negative = inhibition is 16.1%.

Take `CC(=O)c1ccc(N2CCN(C3C(=O)c4ccccc4N3C(C)=O)CC2)cc1` (stereo not given): the max response, negative = inhibition is 6.9%.

As for `COc1ccc(CC(=O)Nc2nnc3n2CCS3)cc1OC`, the max response, negative = inhibition is 3.34%.

As for `C/C(=N\NC(=O)c1nc(C)cc(C)n1)c1ccccc1`, the max response, negative = inhibition was 4.34%.

On to `O=C(OCc1nc2ccccc2[nH]1)C1CCCCC1`, for which the max response, negative = inhibition was 6.92%.

With `CCOC(=O)c1c(C)n(S(=O)(=O)c2ccc(C)cc2C)c2ccc(NS(=O)(=O)c3ccc(C)cc3C)cc12`, the Potency is 1.58 µM (active).

As for `COc1ccc(CCNc2nc3c(-c4cccc(F)c4)nnn3c3ccccc23)cc1OC`, the max response, negative = inhibition is 16.6%.

On to `Cc1cc(C)cc(NC(=O)Cn2nc(N3CCN(c4ccccc4)CC3)ccc2=O)c1`, for which the max response, negative = inhibition is -3.11%.

As to `O=C1N/C(=C/c2cccn2-c2ccccc2)C(=O)N1c1cccc(Cl)c1`, the Potency was 10 µM (active).

Consider `Cc1nc2ccccn2c(=O)c1NC(=O)c1c(F)cccc1F`, for which the max response, negative = inhibition is -1.01%.

For `COc1ccc(Cc2nnc(NS(=O)(=O)Cc3ccccc3)s2)cc1`, the max response, negative = inhibition was -1.39%.

With `CC(C)(C)C1CCC(=NNC(=O)c2ccc(Br)o2)CC1` (stereo not given), the max response, negative = inhibition is 6.4%.

As to `CC1CCCN(c2csc3ccc(F)cc3c2=O)C1` (stereo not given), the max response, negative = inhibition was 1.1%.

As to `COc1cc(/C=N/NC(=O)c2ccccc2)ccc1OS(=O)(=O)c1ccccc1`, the max response, negative = inhibition is -10.2%.

Take `Cc1cc2c(cc1C)N(C(=O)CN1C(=O)c3ccccc3C1=O)C(C)(C)c1ssc(=S)c1-2`: the Potency is 2.51 µM (active).
